High-throughput results from PubChem.
This is a sample that favours compounds with a hit; in the whole collection about 3.3% have one here.
Mcl1-Bid inh – Mcl-1/Bid interaction inhibition; Q07820; TR-FRET Mcl-1/Bid-Dy647 peptide binding, 1536-well; inhibition, % at 21.7 µM; 0.97% of 220,000 active;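 active = compounds that cut the binding signal by more than half at the single screening dose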;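 also: His-tagged Mcl-1 with europium anti-His antibody binding Bid BH3 peptide; 0% = Mcl-1 plus peptide wells and 100% = peptide-only wells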
Target sequence (Q07820 whole entry, looked up): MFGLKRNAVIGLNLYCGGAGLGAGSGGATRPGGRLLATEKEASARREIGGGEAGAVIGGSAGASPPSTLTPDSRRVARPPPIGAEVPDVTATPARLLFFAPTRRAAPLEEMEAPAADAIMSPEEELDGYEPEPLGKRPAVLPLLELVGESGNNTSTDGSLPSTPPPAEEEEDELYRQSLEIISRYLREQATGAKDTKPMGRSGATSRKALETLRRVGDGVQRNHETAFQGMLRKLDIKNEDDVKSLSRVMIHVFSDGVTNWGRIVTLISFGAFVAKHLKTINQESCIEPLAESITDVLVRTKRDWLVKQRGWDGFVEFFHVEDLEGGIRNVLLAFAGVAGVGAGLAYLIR
eIF4E 4G PPI – blocks eIF4E binding to eIF4G; P63073+Q04637; TR-FRET eIF4E-eIF4GI(517-606) binding, 2 h; inhibition, % at 21.7 µM; 0.37% of 220,000 active; AID 782;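 also: 0% = full FRET control wells and 100% = background wells lacking eIF4GI fragment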
p47phox inh – p47phox (human) inhibition. inhibition, % at 24.7 µM. P14598. 0.53% of 220,000 active. p47phox/p22phox peptide binding, fluorescence polarization, 2 h;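 also: 0% = p47phox with labelled peptide and 100% = labelled peptide alone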
14-3-3 Bad inh – disrupts binding of bovine 14-3-3 zeta to phospho-Bad peptide. TR-FRET 14-3-3zeta/Dy647-pBad peptide displacement, 1 h. inhibition, % at 21.7 µM. 0.71% of 220,000 active. P63103;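 active = inhibition above about 70%, limit read from the data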;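 also: 0% = full 14-3-3 plus peptide FRET controls and 100% = background without 14-3-3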
Target sequence (P63103 whole entry, looked up): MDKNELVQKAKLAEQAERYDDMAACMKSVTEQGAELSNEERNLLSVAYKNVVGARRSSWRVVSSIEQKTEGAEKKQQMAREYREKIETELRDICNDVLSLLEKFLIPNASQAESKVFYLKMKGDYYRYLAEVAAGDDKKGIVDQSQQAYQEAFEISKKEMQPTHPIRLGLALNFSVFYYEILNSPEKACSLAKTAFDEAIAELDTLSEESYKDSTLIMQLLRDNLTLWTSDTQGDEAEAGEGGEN
Mcl1 Noxa PPI – Mcl-1/Noxa interaction inhibition; inhibition, % at 21.7 µM; TR-FRET Mcl-1/Noxa peptide binding, 2 h; 1.5% of 220,000 active;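 active = compounds that cut the protein-peptide binding signal by more than 50% relative to plate controls in a single-dose test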;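 also: His-tagged Mcl-1 with rhodamine Noxa BH3 peptide and terbium anti-His antibody; 0% = Mcl-1 plus Noxa peptide wells and 100% = peptide-only wells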
Mcl-1 Bim block – human Bim-Mcl-1 interaction inhibition | inhibition, % at 10 µM | Bead-based flow cytometry, Bim peptide-Mcl-1 binding | 0.1% of 190,000 active | AID 1009; in the data active = inhibition above about 40%;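 also: 0% = no compound tracer wells and 100% = peptide blocker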
Active calls of the source: *; . = not tested or not shown; + = active, no number; ! = not confirmed by another sample; [ ] = remark or other dose.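 The calls were made as follows, unless noted: active = inhibition above about 30% (limit read from the data); inactive = the rest.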

SMILES | Mcl1-Bid inh | eIF4E 4G PPI | p47phox inh | 14-3-3 Bad inh | Mcl1 Noxa PPI | Mcl-1 Bim block
C[c-]1[c-](C)[c-](C)[c-](C)[c-]1C.[Fe].c1cc2nccc(N3CCCC3)[c-]2c1 (centres undefined) | -107 | 16 | 30*! | 23 | 55*! | .
CCNC(=O)/C(C#N)=C/c1c(N(Cc2ccccc2)Cc2ccccc2)nc2ccccn2c1=O | 11 | -2 | -30 | 5 | 28 | -4
CCOC(=O)c1ccc(Nc2ncnc3ccccc23)cc1 | 20 | 0 | -7 | 1 | 24 | 0
Cc1ccc(-c2cc(-c3ccc4c(c3)OCO4)c(C#N)c(N)n2)o1 | 80* | -2 | 2 | 0 | 59* | 2
CCCc1cc(=O)[nH]c(Nc2cc(OC)ccc2OC)n1 | 7 | -5 | -13 | 5 | 26 | -2
Cc1cccc(N2CCN(C(=O)Cc3ccc(-n4c(=O)[nH]c5ccsc5c4=O)cc3)CC2C)c1 (centres undefined) | 93* | 0 | -10 | -6 | 8 | -6
CS(=O)(=O)C1=NSC2=NC(=O)/C(=C\c3cccn3-c3ccccc3Cl)C(=N)N21 | -8 | 16 | -91 | 4 | 89* | 1
O=C(Cc1c(Cl)cccc1Cl)OCC(=O)N1CCc2ccccc2C1 | 78* | 4 | -2 | 3 | 6 | -4
CCN1N=C(C)C=C(c2ccccc2)n2c1nc1ccccc12 | -15 | 1 | -2 | 1 | -1 | .
COc1ccc(C(=O)N2CCN(Cc3cc(OC)c(O)c(OC)c3)CC2)cc1OC | 58* | -3 | -10 | 27 | 24 | 0
O=C(Nc1cccc2ccccc12)c1ccc(Br)o1 | -29 | 47* | -11 | -6 | -11 | 3
Cc1nn(-c2ccccc2)c2sc(-c3n[nH]c(=S)o3)cc12 | -16 | 12 | -52 | 3 | 67* | 5
C/C(=N\Nc1nc2c(s1)CCCC2)c1ccccc1 | 20 | 9 | -16 | 80*[fluorescence artefact?] | 28 | 0
CC1CCN(C2(O)C(=O)Nc3ccc(Br)cc32)CC1 (centres undefined) | -16 | 5 | -2 | 83* | -1 | 93*
COC(=O)c1ccc(-n2nnnc2SCC(=O)Nc2ccccc2OC)cc1 | 19 | -5 | -5 | 13 | -31 | 2
O=C(Nc1cccnc1)C1CCN(S(=O)(=O)c2cccc3nonc23)CC1 | -28 | -1 | -14 | -2 | -1 | 4
O=C(NCc1ccc2c(c1)CCO2)Nc1cccc(C(F)(F)F)c1 | -3 | 4 | -18 | -4 | 6 | .
Cc1ccc(Oc2ccc(C(F)(F)F)cc2[N+](=O)[O-])c([N+](=O)[O-])n1 | -10 | 6 | 0 | 0 | -11 | .
COc1ccc(C(c2nnnn2C2CCCC2)N2CCc3ccccc3C2)cc1OC (centres undefined) | -27 | -2 | 0 | 67 | 29 | 1
NC(=O)C(=CNc1nc(-c2ccc(Cl)c(Cl)c2)cs1)C(N)=O | -35 | 12 | 12 | 26 | 73* | .
Cc1ccc2nc(-c3ccc(SCC(=O)Nc4nc(C)cs4)nc3)[nH]c2c1 | -23 | -2 | -29 | -4 | 21 | -5
CNc1cccccc1=S | -93 | 10 | 19 | 14 | 58* | 0
CCCCCCCSc1nnc(N)s1 | 16 | 4 | -4 | -5 | 9 | .
Cc1ccc(S(=O)(=O)Nc2ccc(O)c(Sc3ncn[nH]3)c2)cc1 | -29 | 1 | -10 | -11 | 23 | -1
CCc1ccc(CN2CCN(C(=O)c3cccc(OC)c3OC)CC2)cc1 | 38 | -4 | -12 | 56 | 26 | -2
SMILES | Mcl1-Bid inh | eIF4E 4G PPI | p47phox inh | 14-3-3 Bad inh | Mcl1 Noxa PPI | Mcl-1 Bim block
O=S(=O)(Cc1cc(Cl)nc(-c2ccccc2)n1)c1ccccc1 | 2 | -7 | -16 | -1 | -6 | -12
O=C(O)c1cccc(-n2cccc2/C=C2\NC(=O)N(Cc3ccc(F)cc3)C2=O)c1 | -54 | 11 | -26 | 40 | 12 | -2
COc1ccc(OCCNC(=O)c2ccccc2OCC(=O)N2CCCCC2)cc1 | -7 | -2 | -5 | 0 | -13 | 68*
COc1ccc(S(=O)(=O)N2CCC(C(=O)N3CCCCC3)CC2)cc1OC | -21 | 4 | -12 | -4 | 5 | -2
CC(C)(C)CC(=O)NCCc1csc(-c2ccccc2)n1 | 1 | -8 | -5 | 1 | -2 | .
CCC(Sc1nc(N)cc(=O)[nH]1)C(=O)Nc1cc(C)on1 (centres undefined) | -12 | -3 | -1 | -7 | 6 | -2
CCn1c(SCC(=O)Nc2ccc3c(c2)oc2ccccc23)nnc1-c1ccc(N)cc1 | 58* | 5 | 0 | 66 | 56* | 2
N#Cc1ccsc1NC(=O)CSc1ncn[nH]1 | -19 | 1 | -8 | -3 | 3 | 0
CCN(CC)C(=O)COC(=O)c1cc(-c2ccc(OC)cc2)nc2ccccc12 | 97* | 3 | -11 | 6 | -8 | -4
Cc1cccc(NC(=O)Cn2c(O)c(N=NC(=O)c3ccccc3O)c3ccccc32)c1 | 66* | 16 | 33* | 59 | 66* | -1
O=C(NC1CCCC1)c1c[nH]c2ccc(F)cc2c1=O | -11 | 7 | 7 | 5 | -4 | -1
CCCCCC1=NN2C(=O)CC(=O)N=C2S1 | 39 | -10 | -7 | -4 | 2 | .
Cc1ccc(N=Cc2cc(Cc3ccccc3Cl)cc([N+](=O)[O-])c2O)c(O)c1 | -70 | 10 | -15 | 37 | 50 | -3
COc1ccc(C(c2c(C)[nH]n(C(N)=S)c2=O)C(C#N)C#N)cc1 (centres undefined) | -57 | 6 | -7 | -19 | -50 | -6
CCCN1C=CC(=C/C=C(\C#N)C(=O)OCC)C=C1 | -49 | 4 | -8 | 13 | -14 | -5
Cc1cc(C)c2nc3sc(C(=O)N4CCOCC4)c(N)c3cc2c1 | -112 | 0 | -14 | 17 | 65* | .
S=c1[nH]nc(-c2ccc(Cl)cc2)n1/N=C/c1cccs1 | -59 | 95* | -15 | 3 | 12 | .
Cc1cc(C)c2c(=O)n(CC(=O)N3CCC(Cc4ccccc4)CC3)sc2n1 | -24 | 6 | -31 | -10 | 59* | -8
O=C(Cc1ccc(Cl)cc1)OCc1nnc(-c2ccccc2)o1 | -19 | 88* | -14 | -13 | 6 | -4
